Out of some 310,000 compounds screened, about 14,000 (4.5%) showed an effect of 50% or more. Effects have a minus sign here. Only a selection was taken, and strong results are over-represented in it overall.
target: human ether-à-go-go-related gene (hERG) potassium channel (human, UniProt Q12809); assay: primary screen, population patch clamp on CHO cells stably expressing hERG; higher = less effect of the substance
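Also: peak tail current of the secondary pulse compared with the same well before compound.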

human ether-à-go-go-related gene (hERG) potassium channel, sequence (Q12809 whole entry, looked up): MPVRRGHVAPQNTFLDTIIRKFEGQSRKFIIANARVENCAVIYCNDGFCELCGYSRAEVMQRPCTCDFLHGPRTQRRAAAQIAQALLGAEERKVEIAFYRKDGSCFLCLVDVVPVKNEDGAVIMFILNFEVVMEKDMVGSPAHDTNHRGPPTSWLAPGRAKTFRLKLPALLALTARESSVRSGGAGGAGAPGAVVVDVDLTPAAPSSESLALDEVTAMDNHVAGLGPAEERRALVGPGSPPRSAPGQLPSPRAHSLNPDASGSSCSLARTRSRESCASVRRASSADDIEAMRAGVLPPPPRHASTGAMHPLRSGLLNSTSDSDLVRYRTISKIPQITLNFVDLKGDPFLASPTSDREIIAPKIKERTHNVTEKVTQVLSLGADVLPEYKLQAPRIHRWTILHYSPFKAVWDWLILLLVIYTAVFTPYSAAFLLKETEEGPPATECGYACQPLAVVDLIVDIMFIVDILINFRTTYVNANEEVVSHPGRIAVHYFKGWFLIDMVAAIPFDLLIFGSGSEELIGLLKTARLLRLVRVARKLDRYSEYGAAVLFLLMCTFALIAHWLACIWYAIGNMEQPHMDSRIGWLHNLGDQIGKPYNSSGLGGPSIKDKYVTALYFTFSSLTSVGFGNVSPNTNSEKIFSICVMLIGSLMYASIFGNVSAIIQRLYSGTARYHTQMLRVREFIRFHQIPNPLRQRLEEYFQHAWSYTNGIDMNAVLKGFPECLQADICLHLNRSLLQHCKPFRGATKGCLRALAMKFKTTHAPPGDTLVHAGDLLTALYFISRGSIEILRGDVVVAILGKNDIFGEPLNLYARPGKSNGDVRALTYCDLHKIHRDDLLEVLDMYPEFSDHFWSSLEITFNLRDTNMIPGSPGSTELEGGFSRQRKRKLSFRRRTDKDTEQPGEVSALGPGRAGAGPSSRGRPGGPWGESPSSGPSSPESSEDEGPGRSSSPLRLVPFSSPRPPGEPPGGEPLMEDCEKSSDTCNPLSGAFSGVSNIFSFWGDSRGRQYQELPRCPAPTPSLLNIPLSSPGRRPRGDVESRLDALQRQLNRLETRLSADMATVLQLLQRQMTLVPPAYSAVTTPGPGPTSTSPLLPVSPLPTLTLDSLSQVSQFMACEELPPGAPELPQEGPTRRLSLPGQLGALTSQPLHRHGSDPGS

SMILES | hERG current change (%, negative = inhibition) at 10uM
CCN(CC)C(=O)/C(=C\c1ccc2c(c1)OCO2)NC(=O)c1ccc(Br)cc1 | -63.5%
COC(=O)/C(=C\Nc1ccccc1)NC(=O)c1ccc(Cl)cc1Cl | -17.2%
Cn1c(N)c(C(=O)COC(=O)CCc2nc3ccccc3s2)c(=O)n(C)c1=O | 5.93%
O=C(CN1CCC(n2nnc3cc(F)ccc32)CC1)N1CCCc2ccccc21 | -64.2%
O=C1CN(C(=O)COc2ccc(Cl)cc2Cl)c2ccccc2N1 | 14.2%
COc1ccc(-c2[nH]c(-c3ccc4c(c3)OCO4)nc2-c2ccccc2)cc1 | 1.88%
Cc1cc(C)cc(N(CC(=O)NCc2ccc(F)cc2)C(=O)CCC(=O)Nc2ccccn2)c1 | 18.7%
O=C(NC1CCN(Cc2nnnn2CCc2ccccc2)CC1)c1ccccc1F | -3.18%
CCn1nc(C)c(CNC(=O)CC2C(=O)NCCN2CC(C)C)c1C (stereo not drawn) | 11.7%
COc1cc2ccccc2cc1C(=O)NCCCN1CCOCC1 | -5.9%
CNC(=O)c1ccc(NC(=O)CC2SC(N3CCCC3)=NC2=O)cc1 (stereo not drawn) | -4.89%
CC(C)[C@H](N)c1nnc(SCC(=O)c2ccc(Cl)cc2)o1.Cl | -14.2%
CCOC(=O)c1c(C)[nH]c(C)c1S(=O)(=O)N1CCCCC1 | 15.9%
O=C(Nc1ccccc1)C1=C[C@H](c2coc3ccccc3c2=O)C[C@H](OCCCCO)O1 | -70.3%
CCCNC(=O)CCc1c(C)nc2c(c(C)nn2-c2ccc(C)cc2)c1C | -0.266%
COc1ccc(CNC(=S)Nc2ccc3nc(N4CCOCC4)cc(C)c3c2)cc1 | -24%
CCOC(=O)N1CCN(C(=O)c2cccn3c(=O)c4cc(Br)ccc4nc23)CC1 | -68.2%
O=C(CSc1cccc2cccnc12)N/N=C/c1cccc(O)c1 | 2.95%
Cc1ccc2c(CN3CCN(CCO)CC3)cc(=O)oc2c1 | -74.9%
Cc1onc(-c2ccccc2Cl)c1C(=O)Nc1ccc2c(c1)OCO2 | 10.3%
COc1cccc(C(=O)NC2CC3CCCC(C2)N3CC(=O)Nc2ccc(N(C)C)cc2)c1 (stereo not drawn) | -49.3%
CCn1c(=N)n(CCOc2ccc(OC)cc2)c2ccccc21 | -55.1%
CC(=O)c1ccc(N2CCN(C(=O)c3cn(Cc4ccccc4)nc3-c3cccnc3)CC2)c(F)c1 | -50.2%
Cc1cc(C)cc(N(C(=O)C(F)(F)F)C(C(=O)NC2CCCCC2)c2cccs2)c1 (stereo not drawn) | -7.03%
CCOc1cccc2cc(-c3csc(NC(=O)CCC(=O)NCCCN4CCC(C)CC4)n3)c(=O)oc12 | -44.6%
O=C(OCCCN1CCCCC1)c1ccc(O)cc1 | -54.6%

SMILES | hERG current change (%, negative = inhibition) at 10uM
Cc1ccc2[nH]c(=O)c(-c3nc4ccccn4c3NCc3ccco3)cc2c1 | -12.3%
CC(=O)Nc1ccc(S(=O)(=O)N2CCCN(S(=O)(=O)c3ccc(C)cc3)CC2)cc1 | -72.8%
O=C(CSc1ccsc1[N+](=O)[O-])N1CCN(c2ccc(Cl)cc2)CC1 | 10%
S=C(c1ccc(-c2cccc(Cl)c2)o1)N1CCCCC1 | 21.7%
COc1ccc(CCC(C)NCc2ccc(C(F)(F)F)cc2)cc1 (stereo not drawn) | -66.3%
Nc1cc(-c2cccc(Br)c2)nn1Cc1ccccc1 | -17.2%
CC1=CC(=O)OC1Cc1ccncc1 (stereo not drawn) | 11.3%
O=C(OCC(=O)N1CCN(C(=O)c2ccco2)CC1)c1ccccc1 | 10.4%
CCOc1ccc(S(=O)(=O)N2CCOCC2)cc1NC(=O)CN1C(=O)NC(CC)(c2ccccc2)C1=O (stereo not drawn) | -73.5%
CC(C)(C)c1cc(CN2CCCC(O)C2)c(O)c(C(C)(C)C)c1 (stereo not drawn) | -13.9%
CN(C(=O)/C=C/c1ccccc1)C1CCCCC1 | 1.32%
Nc1cccc(NP(=O)(c2ccccc2)c2ccccc2)c1 | 11.7%
Cc1ccc(-c2nc(-c3cccnc3)sc2CC(=O)O)cc1 | 11%
O=C(NCC1CCCO1)C(c1ccc(F)cc1)N(CCCN1CCOCC1)C(=O)c1ccc(-c2ccccc2)[nH]1 (stereo not drawn) | -26.2%
COc1cc(C2=NOC(C(=O)Nc3ccc4c(c3)OCO4)C2)cc(OC)c1OC (stereo not drawn) | 16.6%
CCc1nnc(NC(=O)C2CCN(C(=O)c3ccco3)CC2)s1 | -0.31%
COc1ccc(OC)c(NC(=O)[C@@H]2CCCN2C(=O)c2cccs2)c1 | -2.19%
O=C(COc1cc2oc(=O)c3c(c2cc1Cl)CCC3)Nc1cccnc1 | 6.03%
CCN1C(=O)/C(=C/c2ccc(OC)c(OC)c2)N=C1SCC(=O)NCc1ccco1 | -15.1%
Cc1ccc(S(=O)(=O)N(C)c2ccc(OCC(=O)Nc3nc4ccccc4s3)cc2)cc1 | 17.8%
Cc1ccccc1CNC(=O)c1cc2ccccc2o1 | 3.09%
Cc1ccc(CNC(=O)CCn2cc(-c3ccc(F)cc3)nc2-c2ccncc2)cc1 | -50.1%
CCCCCCCOC(=O)c1nc(Cl)c(Cl)c(N)c1Cl | -4.56%
N#C/C(=C\N1CCN(Cc2ccc3c(c2)OCO3)CC1)c1nc2ccccc2s1 | -52.8%
CCCN(CCC)Cc1cc2ccccc2c2c1COC2 | -29%

Source: paper PMC4336329 (PLoS ONE, 2015)
